# Data from the supplement of paper PMC6555819.
# Assays:
# Test in all cases: PBM binding z-score (relative to random genomic background probes); higher = stronger binding; sequences stand for … in GC…GCGATTGACAGCGTAGAATGAAGG
# [1] = tested on: FXR:RXRa (NR concentration 270 nM, RXRa partner concentration 90 nM)
# Outline: (§1)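 Custom Agilent 4×180K protein-binding microarrays carried double-stranded probes, each with a 34-nt variable region. These regions held direct-repeat seeds, single-nucleotide variants, half-site ablations and random human genomic background sequences. Ligand-free nuclear receptor dimers were incubated on the arrays for 1 h, antibodies against each partner (one per run) detected binding, and scanned fluorescence was regression-normalized. Binding z-scores take the random background probes as reference.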
# [2] = tested on: LXRa:RXRa (NR concentration 270 nM, RXRa partner concentration 90 nM)
# Outline: as §1
# [3] = tested on: LXRa homodimer (NR concentration 270 nM)
# Outline: as §1
# [4] = tested on: LXRb:RXRa (NR concentration 270 nM, RXRa partner concentration 90 nM)
# Outline: as §1
# [5] = tested on: LXRb homodimer (NR concentration 270 nM)
# Outline: as §1
# [6] = tested on: PPARa:RXRa (NR concentration 270 nM, RXRa partner concentration 90 nM)
# Outline: as §1
# [7] = tested on: PPARg:RXRa (NR concentration 180 nM, RXRa partner concentration 90 nM)
# Outline: as §1
# [8] = tested on: PPARg:RXRa 270nM:90nM, anti-RXR (NR concentration 270 nM, RXRa partner concentration 90 nM)
# Outline: as §1
# [9] = tested on: PPARg:RXRa 30nM:10nM, anti-RXR (NR concentration 30 nM, RXRa partner concentration 10 nM)
# Outline: as §1
# [10] = tested on: PPARg:RXRa 90nM:30nM, anti-RXR (NR concentration 90 nM, RXRa partner concentration 30 nM)
# Outline: as §1
Sequence,PBM binding z-score [1],PBM binding z-score [2],PBM binding z-score [3],PBM binding z-score [4],PBM binding z-score [5],PBM binding z-score [6],PBM binding z-score [7],PBM binding z-score [8],PBM binding z-score [9],PBM binding z-score [10]
TGTCAAAGTTCAAAGGGAACGTAAGTATCCACAC,7.11,6.18,3.96,4.16,1.68,5.06,8.1,7.17,5.31,7.11
ATCTTTAGGTAAAAGTTCAGTGAATCCCGAGGAT,0.829,1.33,1.14,0.973,1.01,4.03,6.36,7.35,6.09,7.91
ATAAGTAGGTTACATCCGGGTCATTCAGGCTATG,2.43,4.37,1.57,2.84,1.24,4.53,6.68,5.15,3.19,4.37
CCGAGTAGGTTATGGGGCATTCAAGCAACGGTGA,0.071,0.506,-0.128,0.732,0.278,2.1,3.82,4.64,2.45,4.67
CACACAGGGTCAGCTAGGCCAGAGTAGGGACGGC,4.77,2.64,-0.0558,2.18,0.152,4.32,3.21,2.62,0.502,1.62
CCTATTAGTTGACCATAAGGGGAACCGAAGCTCG,0.142,0.366,0.327,0.217,0.84,0.0558,0.299,0.112,-0.0773,0.104
GCGACTGGGACATCAGCAGGTTACCATAACTTAA,-0.41,-0.456,-0.462,-0.188,-0.768,0.248,0.495,-0.264,-0.28,-0.281
ATTAGCAGGCCAAGTTTGGGTCACTCAAACAAAG,0.082,0.215,-0.128,0.803,-0.539,1.62,0.124,0.309,-0.279,0.138
CCTAGCAGGGCAGGGTCACTCAAGCATTTCGCTT,2.68,2.17,-0.361,2.12,-1.22,3.32,1.4,2.37,-0.0964,1.47
CAAACTAGGTCACGAAAGGTCAAAGGCGAATGAC,7.72,8.23,7.26,7.15,2.21,6.78,10.6,8.54,7.17,8.65
TCTTGTAGATCGAGCAGGTTAAGAAAGCCTGAGT,-0.145,0.0215,-0.393,0.284,-0.755,0.628,-0.657,1.17,2.46,1.69
CCGAGTCGGTTATGGGGCATTCAGGCAACGGTGA,-0.323,-0.235,-0.49,-0.14,-0.656,0.438,0.463,1.66,-0.306,0.771
ACAGACAGGTGGTGAAGGTAACTCAGGCTATCAT,-0.0169,-0.306,-0.324,-0.0742,-0.476,-0.288,0.473,-0.194,-0.095,-0.321
GTACCAAGGTGTATAGGTCGTTGATGAGTAGGCG,0.26,0.421,-0.0152,0.029,-0.37,0.871,0.775,0.814,0.27,0.71
CTACCGAGGTGAACAAGGTCGTTGATTACTATTC,1.49,1.66,0.107,2.37,-0.186,3.16,1.79,1.8,0.0798,0.754
CCAGACAGGTGAAAGGTATCTCAGTCTGGTACGC,-0.129,0.0546,-0.271,0.122,-0.633,2.07,3.41,4.19,1.94,4.13
ACAGACAGTTGATGAAGGTAACTCAGGCTATCAT,0.165,-0.156,-0.193,-0.191,0.0371,-0.00843,0.507,-0.149,-0.0201,-0.134
ATCTCTAGGTAACCAAGTTCAGTGGATGCCGAAC,0.155,0.544,0.622,0.38,0.373,0.94,0.437,0.741,0.192,0.555
CCTACTGGGCCAAGGTCATTCATCAGTCAAAGCA,3.63,3.65,1.71,3.07,0.00532,4.07,3.93,4.44,1.62,3.51
ATCGAAAGGTCGAGGGGAGTATAGAGAAAGGGAA,4.46,3.49,0.308,2.92,1.64,4.58,2.97,3.17,1.13,2.36
CTACCAAGGTGAACAAGGTCGTTCATTACTATTC,2.27,3.01,1.12,2.9,0.239,3.12,1.29,1.56,0.212,0.958
TATACAGGGTCAAAAGCCAGAGTACGAATGTCGA,5.93,5.72,1.74,4.3,2.65,5.48,6.57,6.01,3.42,5.08
TCTAGCAGGCCAGAGGGCCACTCAAGAGGTACGG,-0.266,-0.338,-0.799,-0.58,-1.64,0.104,0.795,1.97,1.77,1.71
AGTCAAAGTTCAGGACGAGGTAACGAAAAGCACG,4.17,3.54,0.921,1.92,0.307,3.39,4.87,5.02,2.18,4.04
